DT40 TDP1 no CPT: qHTS for Inhibitors of human tyrosyl-DNA phosphodiesterase 1 (TDP1): qHTS in cells in absence of CPT; Potency, µM (highest dose often 46.2 µM), without a hit: at the highest dose activity change, negative = growth inhibition, most hits filed as inhibitors; DT40 Tdp1-/- hTDP1 cells, no CPT, ATP luminescence, 48 h; hit rate 15% among 420,000; further: potency means the concentration at half of the fitted maximal effect; nearly all actives have a fitted effect of over 55% in size
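A cellular qHTS used chicken DT40 cells lacking endogenous Tdp1 but carrying stably transfected human TDP1. Compounds were applied without camptothecin, and cell growth kinetics were judged by ATP-dependent luminescence after ≥48 hr.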
IL1B secr inh: qHTS for Inhibitors of Inflammasome Signaling: IL-1-beta AlphaLISA Primary Screen; THP-1 LPS/ATP IL-1B secretion, AlphaLISA, 16 h; hits give low values; hit rate 4.7% among 360,000; AID 743279, 2014; activity change, % at 57.5 µM; in the data active means activity change below about -50%; inconclusive means mostly about -30% to -49%
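THP-1 cells pretreated 1 hr with compounds (up to 57.5 uM final), then stimulated with LPS (250 ng/mL final) plus ATP (1.25 mM final); secreted IL-1B measured by AlphaLISA after 16 hr, decreased signal indicating inhibition.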
TDP1 cell CPT: qHTS for Inhibitors of human tyrosyl-DNA phosphodiesterase 1 (TDP1): qHTS in cells in presence of CPT | chicken DT40 Tdp1-/-;hTDP1 cells + 20 nM CPT, ATP luminescence, 48 h | AID 686979, 2013 | hit rate 12% among 420,000 | Potency, µM (series often up to 46.2 µM), inactives show at the highest dose activity change, negative = growth inhibition, most hits filed as inhibitors; further: potency means the concentration at half of the fitted maximal effect; nearly all actives have a fitted effect of over 55% in size
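Chicken DT40 Tdp1-/- cells stably complemented with human TDP1 were seeded at 400 cells/well in medium containing 20 nM camptothecin, exposed to pin-transferred compounds, and grown at 37 °C for at least 48 hr. Viability was read as ATP luminescence.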
HT1080 IDH1KD tx: qHTS for induction of synthetic lethality in tumor cells producing 2HG: qHTS for the HT-1080-IDH1KD cell line. Potency, µM (top dose mostly 46.1 µM), for the others: top-dose activity, negative = toxicity, hits mostly cytotoxic. hit rate 2% among 360,000. HT-1080 IDH1 knockdown viability, ATP luminescence, 48 h. AID 686971, 2013;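 further: potency means the concentration at half of the fitted maximal effect; 0% = DMSO wells and -100% = cell-free medium wells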
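Using the IDH1-knockdown HT-1080 line run in the same batch and compound series as the NT line, viability after 48 h at 37 °C was determined by CellTiter-Glo luminescence and expressed as % activity.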
ELG1 repair inh: qHTS screen for small molecules that inhibit ELG1-dependent DNA repair in human embryonic kidney (HEK293T) cells expressing luciferase-tagged ELG1; HEK293T ELG1-luciferase reporter, luminescence, 16 h; DNA damage induced by 5-fluorouridine; Potency, µM (doses to about 46.1 µM), without a hit: at the highest dose activity change, negative = inhibition, usual class: inhibitors; hit rate 2.3% among 330,000; further: potency means the concentration at half of the fitted maximal effect; nearly all actives have a fitted effect of over 55% in size
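Luminescence from the luciferase reporter, measured 30 min after ONE-Glo reagent at room temperature, was the read-out. Beforehand, 2,000 cells per well were exposed for 16 hr at 37 °C to 5-fluorouridine together with compound or vehicle.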
HT1080-NT tox: qHTS for induction of synthetic lethality in tumor cells producing 2HG: qHTS for the HT-1080-NT fibrosarcoma cell line | Potency, µM (highest dose often 46.1 µM), without a hit: at the highest dose activity, negative = less viability, actives largely listed as cytotoxic | hit rate 1.6% among 360,000 | HT-1080-NT fibrosarcoma viability, CellTiter-Glo ATP luminescence, 48 h;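 further: NT is the 2HG producing partner of a matched IDH1 knockdown line; potency means the concentration at half of the fitted maximal effect; 0% = DMSO-treated cells and -100% = media-only wells without cells; nearly all actives have a fitted effect of over 55% in size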
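750 cells/well, RPMI + 5% FBS; 2 h settle, compound pin-transfer, 48 h at 37 degrees C. CellTiter-Glo 10 min RT, luminescence. Normalized to DMSO and media-only wells.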
* marks the source's active call; other numbers are inactive results. Hits are enriched below; roughly 19% of the tested compounds scored in any of these assays. Unless noted, the call rests on the fitted dose curve; in most records, active means well fitted curve in the direction sought with a large enough effect; inconclusive means small, poorly fitted or top-dose-only effect, or another doubt; inactive means no such curve, though single readings can be large; an effect the other way counts as inactive or inconclusive. Unless noted, on the % scale 0 is the no-effect control and ±100 the full control effect.

For Cc1cccc(OCC(=O)OCc2cc(=O)n3nc(-c4cccs4)sc3n2)c1 the results were DT40 TDP1 no CPT 1.5% and TDP1 cell CPT -10.5%.
`O=C(c1cc(C2CC2)nn1-c1ccccc1)N1CCN(Cc2ccc(Cl)cc2)CC1` gave DT40 TDP1 no CPT 11.6µM*, IL1B secr inh -17.2, TDP1 cell CPT 18.4µM*, HT1080 IDH1KD tx -6.3%, ELG1 repair inh inconclusive and HT1080-NT tox -27.7%.
For O=C1c2ccccc2S(=O)(=O)c2cc(N3CCN(C(=O)c4ccccc4)CC3)ccc21 the results were DT40 TDP1 no CPT 20.6µM*, IL1B secr inh -67.2*, TDP1 cell CPT 14.6µM*, HT1080 IDH1KD tx 1.0% and HT1080-NT tox 2.9%.
For COc1ccccc1-c1noc(-c2ccc(N3CCN(c4ccccc4)CC3)c([N+](=O)[O-])c2)n1 the results were DT40 TDP1 no CPT 13µM* and TDP1 cell CPT 23.1µM*.
For Cc1ccc(NC(=O)Cn2c(=O)c3ccc(Cl)cc3n3nncc23)cc1 the results were DT40 TDP1 no CPT 3.9% and TDP1 cell CPT 2.7%.
For Cn1cccc1Cc1nnc(SCC(=O)Nc2nccs2)n1CCc1ccccc1 the results were DT40 TDP1 no CPT inconclusive, IL1B secr inh inconclusive, TDP1 cell CPT 20.6µM*, HT1080 IDH1KD tx -14.0%, ELG1 repair inh inconclusive and HT1080-NT tox -16.1%.
For COc1ccccc1-c1ccc2c(c1)O[C@@H](CN(C)C(=O)c1ccncc1)[C@H](C)CN([C@@H](C)CO)S2(=O)=O the results were DT40 TDP1 no CPT -28.7%, IL1B secr inh 12.9, TDP1 cell CPT inconclusive, HT1080 IDH1KD tx 9.5% and HT1080-NT tox 1.3%.
Screening CCN(CC)S(=O)(=O)c1cccc(-c2cn3cc(C)ccc3n2)c1 returned DT40 TDP1 no CPT 18.4µM*, IL1B secr inh -21.9, TDP1 cell CPT 20.6µM*, HT1080 IDH1KD tx -28.5%, ELG1 repair inh inconclusive and HT1080-NT tox -15.9%.
COc1cc(/C=C2/SC(=S)NC2=O)ccc1OS(=O)(=O)c1ccc(C)cc1 was read as DT40 TDP1 no CPT 14.6µM*, IL1B secr inh -53.0*, TDP1 cell CPT inconclusive, HT1080 IDH1KD tx inconclusive, ELG1 repair inh inconclusive and HT1080-NT tox inconclusive.
`COc1ccccc1OCC(=O)N1CCN(C(=O)c2ccco2)CC1` gave DT40 TDP1 no CPT 4.1%, IL1B secr inh 7.9, TDP1 cell CPT -1.2%, HT1080 IDH1KD tx -11.1%, ELG1 repair inh inconclusive and HT1080-NT tox -1.6%.
`COc1ccc(-c2nc3nc(N)nn3cc2C)cc1F` gave DT40 TDP1 no CPT -0.2%, IL1B secr inh 0.1, TDP1 cell CPT -19.0%, HT1080 IDH1KD tx -14.8%, ELG1 repair inh -8.5% and HT1080-NT tox -4.6%.
For COc1ccc2ccccc2c1/C=N/NC(=O)c1sc(N)c(C#N)c1C the results were DT40 TDP1 no CPT inconclusive, IL1B secr inh 0.0, TDP1 cell CPT -3.2%, HT1080 IDH1KD tx 12.3%, ELG1 repair inh -6.2% and HT1080-NT tox 5.7%.
O=C(NCCN1CCOCC1)c1sc2cc(Cl)ccc2c1Cl was read as DT40 TDP1 no CPT inconclusive, IL1B secr inh inconclusive, TDP1 cell CPT -1.5%, HT1080 IDH1KD tx -2.9%, ELG1 repair inh inconclusive and HT1080-NT tox inconclusive.

Source: PubChem BioAssay (National Center for Advancing Translational Sciences (NCATS))
